Shown are actives, neighbours in structure and some others; about 8% of the full set was active somewhere.
Marburg entry inh: qHTS for inhibitors of binding or entry into cells for Marburg Virus. Marburg virus pseudotyped entry inhibition, cell reporter. Potency, µM (series often up to 37.8 µM), without a hit: at the top dose activity change, negative = inhibition, actives largely listed as inhibitors. 300,000 compounds, 1.8% hits. AID 540276, 2011; calls by dose curve; tested in HEK293 cells; further: potency means the concentration at half of the fitted maximal effect; on the % scale 0 is the no-effect control and ±100 the full control effect
LASV entry inh: qHTS for Inhibitors of binding or entry into cells for Lassa Virus; Lassa virus pseudotype entry inhibition, cell reporter; Potency, µM (highest dose often 37.9 µM), for inactives: top-dose activity change, negative = inhibition, usual class: inhibitors; 300,000 compounds, 1.2% hits; AID 540256, 2011; calls by dose curve; tested in HEK293 cells; further: potency means the concentration at half of the fitted maximal effect; on the % scale 0 is the no-effect control and ±100 the full control effect; nearly all actives have a fitted effect of over 50% in size
HCV inhibitor: qHTS Assay for Inhibitors of Hepatitis C Virus (HCV); Huh7.5.1 HCVcc-Cre infection, luciferase reporter, 44 h; Potency, µM (top dose mostly 41.8 µM), inactives show top-dose activity change, negative = inhibition, most hits filed as inhibitors; 340,000 compounds, 3.4% hits; AID 651820, 2012; active means well fitted inhibition curve with a large enough effect; inconclusive means small, poorly fitted or top-dose-only effect, or another doubt; inactive means no such curve, though single readings can be large or run the other way; further: potency means the concentration at half of the fitted maximal effect; on the % scale 0 is the no-effect control and ±100 the full control effect
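Infectious HCVcc-Cre (~0.5 moi) was added to cells just after compound, with cells seeded 4 h earlier at 1,000 per well. Luciferase activity after 44 h culture reported infection; substrate was incubated 15 min at room temperature before reading.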
SARS PLP yeast: qHTS of Yeast-based Assay for SARS-CoV PLP | S. cerevisiae expressing SARS-CoV PLpro, growth rescue | Potency, µM (top dose mostly 32.9 µM), for inactives: top-dose activity, positive = growth rescue, usual class: activators | 330,000 compounds, 0.19% hits | AID 485353, 2010; calls by dose curve; further: potency means the concentration at half of the fitted maximal effect; 0% is about no effect; nearly all actives have a fitted effect of over 55% in size
HCMV antiviral: qHTS Assay for inhibitors of the human cytomegalovirus (HCMV); HFF cells, HCMV-luciferase reporter, 72 h; hits give low values; activity change, negative = inhibition, % at 57.5 µM; 410,000 compounds, 4.5% hits; in the data active means activity change below about -60%; inconclusive means no clear call, values can overlap the other calls; inactive means above about -39%; further: on the % scale 0 is the no-effect control and ±100 the full control effect
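Inhibition of viral replication was scored as loss of reporter luminescence in HFFs infected with HCMV-luciferase (MOI 1 PFU/cell) for 72 h; compounds tested at 2 doses, normalized to buffer and Salinomycin controls.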
FMDV antiviral: High Throughput Screening for Foot and Mouth Disease Virus Antivirals | Potency, µM (top dose mostly 57.9 µM), without a hit: top-dose activity change, negative = inhibition, hits mostly inhibitors | FMDV antiviral cell-based qHTS | AID 1159524, 2015 | 410,000 compounds, 1.2% hits; calls by dose curve; tested in HEK293T cells; further: read-out not given here; potency means the concentration at half of the fitted maximal effect; on the % scale 0 is the no-effect control and ±100 the full control effect; nearly all actives have a fitted effect of over 45% in size
* marks the source's active call; other numbers are inactive results; u = inconclusive; x = no result shown; [ ] = another dose, or the depositor's remark.

SMILES	Marburg entry inh	LASV entry inh	HCV inhibitor	SARS PLP yeast	HCMV antiviral	FMDV antiviral
Cc1oc(-c2cccc(Cl)c2)nc1CN1CCCC(C(=O)NCc2ccc(Cl)cc2)C1 (stereo unspecified)	1.2%[46.1 µM]	24.2%[46.1 µM]	x	x	3.6	u
Cc1cc(NC2=CC(=O)C(=O)c3ccccc32)no1	u	u	u	x	-101.6*	u
Cc1ccc(C(CC(=O)NCC2(c3ccccc3)CCCC2)c2ccccc2)c(O)c1 (stereo unspecified)	u	u	x	x	-15.2	7.94µM*
CCn1c(SCC(=O)NC2CCCCC2)nc2c(c1=O)SC(C)C2 (stereo unspecified)	25.8%	11.6%	1.7%	4.0%	-29.8	-24.0%
COc1ccc(CCN(C)C(=O)Cc2ccc(-c3ccccc3)cc2)cc1OC	u	u	2.51µM*	-3.8%	-76.0*	u
NC(=O)c1cc([N+](=O)[O-])ccc1NCc1cccc(N)c1	x	x	-13.0%	2.1%	44.6	0.0%
CCc1cc(-c2nnn(CCC3COCCO3)c2CC)ccc1-c1cn(CCc2c[nH]c3ccccc23)nn1 (stereo unspecified)	x	x	x	x	-80.0*	0.0%
COc1ccccc1/C=C/C1(C(=O)NC2CCCC2)CC(=O)N1c1ccc(C)cc1 (stereo unspecified)	u	-27.5%	u	1.1%	-98.4*	-20.7%
O=C(CSc1ccc([N+](=O)[O-])cc1)c1ccccc1	u	6.3%	33.3%	x	-73.3*	1.0%
Cc1ccc(C(C)C)c(OCC(O)CN(C)Cc2ccccc2)c1 (stereo unspecified)	u	u	u	-1.5%	-70.4*	u
COc1cccc(S(=O)(=O)c2nc(C)c3c(n2)CCC3)c1	x	x	4.2%	1.4%	-80.6*	12.6µM*
O=[N+]([O-])c1cc(-c2nnc(N3CCOCC3)c3ccccc23)ccc1N1CCOCC1	x	x	u	-0.4%	-36.0	u
CCOC(=O)N1CCC(NC(=O)c2ccc3c(c2)N(Cc2ccc(Cl)cc2)C(=O)c2ccccc2S3(=O)=O)CC1	u	-26.1%[46.1 µM]	x	x	15.8	1.0%
Cc1ccc(NC(=O)/C=C/c2ccc([N+](=O)[O-])s2)c(C)c1	u	u	u	-0.6%	-101.0*	12.6µM*
O=C(NC1CCN(Cc2ccccc2)CC1)c1ccc(S(=O)(=O)NCc2ccco2)cc1	3.55µM*	-24.1%[46.1 µM]	3.98µM*	-0.5%	-29.8	-29.0%
O=C(CCC1CCCCC1)NC1=NCCS1	6.2%	u	28.1%	-77.3%	3.1	-17.7%
CN1N=C(N)c2cn(C3OC(COP(=O)(O)O)C(O)C3O)c3ncnc1c23 (stereo unspecified)	u	-28.2%	u	x	-69.6*	-13.3%
Cc1cccc(C(=O)N(c2ccccn2)C(C)c2ccco2)c1 (stereo unspecified)	-21.9%	-5.0%	8.3%	-0.1%	30.8	24.6%
CNC(=O)c1ccc(NC(=O)c2nsc3ccccc23)cc1	u	8.3%[46.1 µM]	x	x	162.8	-34.7%
CC[C@]12CCCN3CCc4c(n(c5ccccc45)C(=O)C1)[C@@H]32	x	x	6.31µM*	x	47.2	-24.7%
CCN(CC)C(=O)CN(c1cc2c(cc1OC)oc1ccccc12)S(=O)(=O)c1ccccc1	10µM*	u	10µM*	x	24.2	15.6%
N#Cc1c(NCCCO)nc(-c2ccco2)c2c1CCCC2	-9.6%[46.1 µM]	-14.0%	10µM*	4.7%	-21.4	-22.7%
CC(=O)C1C(N2CC2)CC2C3CC=C4CC(O)CCC4(C)C3CCC21C (stereo unspecified)	u	u	11.2µM*	x	-75.7*	-15.7%
CCOC(=O)c1ccc(N=c2sc(C(=O)OC)cc(=O)n2Cc2ccc3c(c2)OCO3)cc1	-0.5%	x	-15.5%	8.3%	-13.7	u
C[C@@H]1CN(Cc2ccc3c(c2)CN(C(=O)CCc2nc4ccc(F)cc4[nH]2)CCO3)C[C@H](C)O1	x	x	x	x	x	-1.3%
SMILES	Marburg entry inh	LASV entry inh	HCV inhibitor	SARS PLP yeast	HCMV antiviral	FMDV antiviral
CN1CCN(c2ncc3ncc(=O)n(C[C@H]4CCCO4)c3n2)CC1	x	x	x	x	x	-3.5%
CCOC(=O)c1cccc(NC(=O)CSc2nc3cccnc3n2C)c1	u	u	u	-4.4%	u	17.8µM*
Cc1cc(C(=O)N2CCCC(CCC(=O)N3CCN(c4ccccn4)CC3)C2)c(C)o1 (stereo unspecified)	-12.7%[46.1 µM]	-12.9%[46.1 µM]	-17.6%	-0.2%	-27.1	-26.3%
CCC(=O)Nc1cccc(-c2ccc(N3CCC(C)CC3)nn2)c1	x	x	-5.1%	-2.5%	-67.0*	-73.9%
ClC(Cl)(Cl)c1nc2ccccc2n2nncc12	4.47µM*	u	12.6µM*	-2.4%	-88.4*	u
COc1cccc(C(=O)Nc2cccc(NC(=O)c3ccccc3Cl)c2)c1	x	x	-17.8%	-3.3%	-96.7*	-8.7%
c1ccc2c(c1)-c1cccc3cccc-2c13	x	x	u	5.4%	-28.5	-3.0%
O=C(NC(=S)NNC(=O)c1cccs1)c1ccco1	16.4%	-11.6%	u	-15.6%	58.8	11.4%
CCn1ncc(NC(=S)Nc2ccc3c(c2)OCO3)c1C(N)=O	-13.8%	8.4%	6.2%	-0.1%	-10.3	6.6%
CCCCNC(=O)c1nc2ccccc2nc1-c1cccc(Br)c1	x	x	x	x	-2.0	x
Oc1cc(NCCc2cccnc2)cc2cccnc12	x	x	x	2.3%	-73.9*	u
CCCCCc1ccc(OCCOCCn2c[n+](C)c3ccccc32)c(CCCCC)c1	x	x	10µM*	-18.4%	x	25.1µM*
O=C(O)c1ccc(N/N=C/c2cn(Cc3ccccc3F)c3ccccc23)cc1	x	x	6.2%	-1.7%	0.0	u
COc1ccccc1C1CN(CC(=O)NCC2OCCc3ccccc32)Cc2ccccc2O1 (stereo unspecified)	x	x	x	x	x	-5.9%
Cc1nc(C)c(C(=O)N/N=C/c2cc(Br)ccc2O)s1	x	x	u	2.7%	-99.0*	-0.6%
COc1ccc(CNC(=O)C(C)n2ccc3cc(S(=O)(=O)N4CCCCCC4)ccc32)cc1 (stereo unspecified)	x	x	6.31µM*	3.3%	-9.0	-20.9%
Nc1ccc(S(=O)(=O)N2CCc3ccccc32)cc1	u	19.8%	7.6%	0.0%	46.6	3.0%
C=CCN(C(=O)CSC1=NC(=O)CN1C(C)=O)c1nc(C)c(-c2ccccc2)s1	-17.0%[46.1 µM]	11.6%	u	0.4%	89.3	-1.1%
COc1ccc(C(=O)c2ccc(N(C)C)cc2)c(OC)c1	u	-28.3%	u	5.5%	66.4	13.1%
Cc1nc2cc(-c3cccc(Cl)c3)nn2c(N2CCN(C(=O)c3ccco3)CC2)c1C	-0.3%	x	x	-2.8%	x	x
Cc1ccc(Cl)cc1N1CCN(c2ncnc3onc(C)c23)CC1	x	u	x	x	-13.2	u
COc1ccc(CCC(=O)Nc2cc3c4c(c2)CCC(=O)N4CCC3)cc1	8.0%	0.4%	-9.0%	-5.4%	-7.0	-15.3%
Cc1oc2c(c1C(=O)NCc1ccccc1F)C1=NCCN1C=N2	x	-0.2%[46.1 µM]	x	x	-6.3	-7.9%
O=S(=O)(O)c1cc(O)ccc1O	x	x	-3.2%	-4.8%	u	-16.6%
O=C(c1cccc(Cl)c1)C1CCCN(S(=O)(=O)c2ccccc2)C1 (stereo unspecified)	x	x	u	-1.9%	-34.2	-28.0%
CC(C)CCn1c(N)c(S(=O)(=O)c2cccs2)c2nc3ccccc3nc21	14.6µM*	39.0%[14.3 µM]	u	-4.8%	x	21.1%

Screening data deposited in PubChem by National Center for Advancing Translational Sciences (NCATS).
